Screening data deposited in PubChem BioAssay by The Scripps Research Institute Molecular Screening Center.
Compounds with a hit are over-represented: about 3.5% of the library has one in this group of screens.
TEAD-YAP block: TEAD-YAP interaction inhibition, primary screen, TEAD-YAP interaction inhibitor project, luminescence, HEK-TIYL cells; TEAD-Gal4/YAP UAS-luciferase luminescence; inhibition, % at 9.12 µM; 640,000 compounds, 1.4% hits; in the data active means inhibition above about 32%
GPR151 activ: activators of human GPR151, primary screen, cell-based, PathHunter beta-arrestin, luminescence. G-protein coupled receptor 151 (Homo sapiens), Q8TDV0. PathHunter beta-arrestin GPR151 cells. activation, % at 11.2 µM. 650,000 compounds, 1% hits; in the data active means activation above about 4.9%
MITF primary: MITF inhibitors, primary screen, biochemical, AlphaScreen, human | Microphthalmia-associated transcription factor (Homo sapiens), O75030 | AlphaScreen MITF homodimerization, bead proximity signal | inhibition, % at 2.6 µM | 650,000 compounds, 0.91% hits | AID 1259374, 2018; in the data active means inhibition above about 50%
Target sequence (O75030 whole entry, looked up): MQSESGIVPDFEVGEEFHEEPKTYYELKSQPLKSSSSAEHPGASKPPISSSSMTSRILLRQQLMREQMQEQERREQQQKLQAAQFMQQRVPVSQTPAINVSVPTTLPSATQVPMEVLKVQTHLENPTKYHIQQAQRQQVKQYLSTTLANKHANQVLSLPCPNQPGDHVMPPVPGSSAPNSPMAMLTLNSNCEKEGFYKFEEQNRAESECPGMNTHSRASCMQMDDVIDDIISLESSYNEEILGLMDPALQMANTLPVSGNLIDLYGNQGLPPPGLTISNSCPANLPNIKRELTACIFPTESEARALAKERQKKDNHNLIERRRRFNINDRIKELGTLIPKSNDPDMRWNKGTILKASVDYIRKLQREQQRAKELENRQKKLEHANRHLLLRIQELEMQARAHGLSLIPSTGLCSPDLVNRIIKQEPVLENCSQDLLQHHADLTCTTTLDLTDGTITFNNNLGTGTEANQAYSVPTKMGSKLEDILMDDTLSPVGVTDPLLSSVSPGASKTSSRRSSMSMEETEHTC
FBW7 activator: FBW7 E3 ligase activators, primary screen, biochemical, AlphaScreen, human | 650,000 compounds, 0.13% hits | AID 1259310, 2017 | normalized activity (activation), % at 26.1 µM | F-box/WD repeat-containing protein 7 (Homo sapiens), Q969H0 | AlphaScreen FBW7–phospho-cyclin E peptide binding, activator screen; in the data active means normalized activity above about 1.9%;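 further: purified mutant Fbw7 with reduced substrate affinity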
MITF inh conf: MITF inhibitors, retest of hits, confirmation, biochemical, AlphaScreen, triplicate. AlphaScreen MITF homodimerization, biotin/His-MITF beads. 4,700 compounds, 16% hits. shares compounds with MITF primary. inhibition, % at 2.6 µM;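 active means inhibition above a cutoff derived from the DMSO control wells, cut at about 28% in these data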;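 further: inhibitors lower the bead chemiluminescence by keeping MITF from dimerizing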
AlphaScreen DR: AlphaScreen optical interference compounds, dose response, counter-screen, biochemical, HTS | IC50, µM | AlphaScreen optical interference counterscreen, cell-free | shares compounds with MITF primary | 480 compounds, 6% hits; call rule not given here
AlphaScreen intf2: AlphaScreen optical interference compounds, counter-screen for MITF inhibitor project, biochemical, triplicate; shares compounds with MITF primary; LysRS AlphaScreen counterscreen, signal interference; inhibition, % at 2.6 µM; 4,700 compounds, 7.6% hits;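 active means inhibition above a cutoff derived from the DMSO control wells, cut at about 30% in these data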
Numbers stand for hits; . = inactive; / = no result shown.

SMILES	TEAD-YAP block	GPR151 activ	MITF primary	FBW7 activator	MITF inh conf	AlphaScreen intf2	others
COc1ccc(CC(=O)Nc2ccccc2C(F)(F)F)cc1	.	.	.	.	/	/
O=C(c1cc(-c2cccnc2)nc2ccc(Cl)cc12)N1CCN(c2ncccn2)CC1	.	.	.	.	/	/
Cc1ccc(C(=O)N/N=C/c2ccc([N+](=O)[O-])s2)cc1	.	.	.	.	/	/
O=C1C2CCCN2C(=O)N1c1ccc(Br)cc1 (configuration not stated)	.	.	50.8	.	.	.
COc1nsc2cc([N+](=O)[O-])cc(F)c12	.	.	.	.	/	/
c1cncc(CNc2nc(Nc3ccc(N4CCOCC4)cc3)c3ncn(C4CCCCC4)c3n2)c1	.	.	51	.	84	.
O=C(Nc1ccc2oc(-c3ccc(F)cc3Cl)nc2c1)c1cc(Cl)ccc1Cl	.	.	.	.	/	/
COc1ccccc1N1CCN(C(=S)NCCN(C)C)CC1	.	.	77	.	.	.
NS(=O)(=O)c1ccc(CNC(=S)Nc2ccc(Br)cc2Cl)cc1	.	.	.	.	/	/
Cc1cc(C)n(CCCNCC(O)COCc2cccs2)n1 (configuration not stated)	.	.	79	.	.	.
Clc1ccc(OCCOCCn2cncn2)cc1Cl	.	.	80	.	.	.
COc1ccc(OC)c(C2=C/C(=C/c3ccc(C)o3)C(=O)O2)c1	.	.	.	.	/	/
Cc1ccc(C(C)(C)C)c(OCCOCCn2cncn2)c1	.	.	78	.	.	.
COc1cccc2cc(C(=O)N3CCC(Cn4cnc5ccccc54)CC3)oc12	.	.	60.3	.	.	.
Cn1c2ccccc2c(=O)c2c(=O)n(Cc3ccccc3)c(-c3ccco3)nc21	.	.	.	.	/	/
FC(F)(F)c1ccc(CN2CCN(Cc3cccnc3)CC2)cc1	.	.	81	.	.	.
Cc1ccccc1C(=O)Nc1c2c(nn1-c1ccc([N+](=O)[O-])cc1)CSC2	.	.	61	.	.	.
CC(=O)C(/C=N/NC(=O)c1ccccn1)=C(\C)O	.	.	59	.	33	57
O=C(CN1CCN(CC(=O)c2ccco2)CC1)NCc1ccccc1Cl	.	.	66	.	.	.
O=C(C1CCNCC1)N1CCc2ccccc2C1	.	.	60	.	.	.
CCN1CCN(C(=O)C(c2ccccc2)c2ccccc2)CC1	.	.	.	.	/	/
Cc1cc(C(C)(C)C)ccc1OCCn1ccnc1	.	.	70	.	.	.
CCCOc1ccccc1/C=N/NC(N)=S	.	.	.	.	/	/
COc1ccc(C(=O)N2CCN(Cc3cc(OC)c(OC)c(OC)c3)CC2)cc1	.	.	72	.	.	.
CCCCN1C(=O)NC2NC(=O)NC21 (configuration not stated)	.	.	94	.	86	54
SMILES	TEAD-YAP block	GPR151 activ	MITF primary	FBW7 activator	MITF inh conf	AlphaScreen intf2	others
COc1cccc2sc(NC(=O)C3COc4ccccc4O3)nc12 (configuration not stated)	.	.	.	.	/	/
COc1ccc(CC(=O)N2CCC(Cn3cnc4cc(C)c(C)cc43)CC2)cc1	.	.	.	.	/	/
C/C=C/c1ccc(OCCOCCN2CCCC(C)C2)c(OC)c1 (configuration not stated)	.	.	52.9	.	.	.
O=[N+]([O-])c1cccc(CN2CCN(S(=O)(=O)c3ccccc3)CC2)c1	.	.	70	.	.	.
O=C(NC(=S)Nc1ccc(-c2nc3ccccc3o2)cc1)c1ccc(C(=O)c2ccccc2)cc1	.	.	.	.	/	/
COCCN1CCCc2ccc(NC(=O)c3ccc(C)cc3)cc21	.	.	53.9	.	.	.
O=C(O)CNC(=O)CC1S/C(=N/N=C/c2ccccc2O)NC1=O (configuration not stated)	.	.	.	.	/	/
Fc1cccc(CN2CCC(N3CCN(c4ccccc4)CC3)CC2)c1	.	.	77	.	.	.
CC(C)n1cnc2c(NCc3ccccc3)nc(Nc3ccc(-n4ccnc4)cc3)nc21	.	.	.	.	/	/
Cc1sc(NC(=O)CN(Cc2ccc(F)cc2)C(=O)C(C)(C)C)c(C(N)=O)c1C	.	.	68.5	.	.	.
CCC[C@@H]1NC(=O)[C@H]2CN(Cc3ccc(C)c(C)c3)CCN2C1=O	.	.	.	.	/	/
CCN(CC)CCCNC(C)C(=O)Nc1cc(C)on1 (configuration not stated)	.	.	80	.	.	.
CCC(C)NC(=O)CSc1nc2ccccc2c2nc(CCn3nc(C)cc3C)nn12 (configuration not stated)	.	.	.	.	/	/
COc1ccccc1-n1c(SCC(=O)Nc2nc(C)cs2)nnc1-c1ccccn1	.	.	.	.	/	/
Cc1ccc(O)c(NC(=S)NC(=O)/C=C/c2ccco2)c1	.	.	62	.	30	.	AlphaScreen DR=.
Cc1cc(Cl)ccc1OCCn1cncn1	.	.	.	.	/	/
COc1ccc(F)cc1S(=O)(=O)N1CCN(c2c(C)nn(-c3ccccc3)c2C)CC1	.	.	.	.	/	/
CCOc1cccc(OCCCNC(C)CC)c1 (configuration not stated)	.	.	.	.	/	/
CSc1cc(C)c2c(c1)COC1(CCN(C(=O)NCc3ccccc3)CC1)O2	.	.	.	.	/	/
Cc1cc(N)n(-c2ccc(Oc3ccccc3)cc2S(=O)(=O)O)n1	.	.	51.9	.	.	.
Cc1c2c(=O)oc(CN3CCOCC3)cc2nn1C	.	.	.	.	/	/
O=C(/C=C/c1ccco1)NCCCCCCNC(=O)/C=C/c1ccco1	.	.	55	.	69	.	AlphaScreen DR=.
CCSc1nnc(CSc2ncccn2)n1-c1ccc(OC)cc1	.	.	.	.	/	/
CS(=O)(=O)Nc1ccc(-c2cnc3cccc(N(C(=O)c4ccccn4)C(=O)c4ccccn4)c3c2)cc1	.	.	66	.	36	54
Cc1occc(=O)c1OC(=O)c1ccccc1F	.	.	.	.	/	/
SMILES	TEAD-YAP block	GPR151 activ	MITF primary	FBW7 activator	MITF inh conf	AlphaScreen intf2	others
COc1ccc(NC(=O)CCl)cc1S(N)(=O)=O	.	.	.	.	/	/
N#CCc1nc(-c2ccc(O)c(C(N)=O)c2)cs1	.	.	.	.	/	/
O=C(NCc1cccnc1)C1CCN(CC2CC=CCC2)CC1 (configuration not stated)	.	.	63.1	.	.	.
CCNc1nc(Nc2ccc(NC(C)=O)cc2)c2ncn(-c3ccccc3)c2n1	.	.	.	.	/	/
CN(C)c1cc(NC(=O)CNC(C)(C)C)c(O)c2c1C[C@H]1C[C@H]3[C@@H](N(C)C)C(=O)C(C(N)=O)=C(O)[C@@]3(O)C(=O)C1=C2O	.	.	78.2	.	59.7	.	AlphaScreen DR=.
COc1cccc(C2C(C(=O)OC(C)C)=C(C)NC3=C2C(=O)CC(C)(C)C3)c1OC (configuration not stated)	.	.	64.2	.	.	.
Cc1ccc(OCc2n[nH]c(=S)n2C)cc1C	.	.	.	.	/	/
COc1cc(CN2CCN(Cc3ccccc3C)CC2)cc(OC)c1O	.	.	58.6	.	.	.
